The values below come from the antibiotic and cytotoxicity screens of Wong et al. (2023).

Out of some 39,000 compounds screened, about 1,500 (3.8%) were called active. The full list was thinned out, with actives kept by preference.

The test deals with HSkMC (human skeletal muscle cells). Briefly: cytotoxicity call (relative viability < 0.9). The conditions noted are these: 10 µM.
Take `C[C@@H]1CN([C@H](C)CO)C(=O)c2cc(NS(=O)(=O)c3ccccc3)ccc2O[C@@H]1CN(C)S(=O)(=O)c1cccs1`: the cytotoxicity call was “inactive”.
Consider `C[C@@H]1CCCCO[C@@H](CN(C)C(=O)c2ccccc2)[C@@H](C)CN([C@H](C)CO)C(=O)c2cc(NC(=O)NC3CCCCC3)ccc2O1`, for which the cytotoxicity call is “inactive”.
For `C[C@@H]1CN([C@H](C)CO)C(=O)Cc2cc(NS(=O)(=O)c3ccc(Cl)cc3)ccc2O[C@H]1CN(C)Cc1ccc(C(=O)Nc2ccccc2N)cc1`, the cytotoxicity call is “inactive”.
Take `O=C1N(Cc2ccccc2)Cc2ccccc2[C@H]2OC(c3ccc(OCCCO)cc3)=N[C@@]12CCS(=O)(=O)c1ccccc1`: the cytotoxicity call was “inactive”.
The value for `C[C@H](CO)N1C[C@H](C)[C@@H](CN(C)Cc2ccc(Cl)c(Cl)c2)Oc2c(NC(=O)Nc3ccc4c(c3)OCO4)cccc2C1=O` was “active”.
`COc1ccc([Si](C)(C)[C@@H]2[C@@H](CCn3cc([C@H](O)c4ccccc4)nn3)O[C@]3(C(=O)N(c4ccccc4)c4ccccc43)[C@H]2C)cc1`: the cytotoxicity call is “inactive”.
With `C[C@H]1CN([C@@H](C)CO)C(=O)Cc2cc(NC(=O)CCCCCC(=O)Nc3ccccc3N)ccc2O[C@@H]1CN(C)Cc1ccc(C(F)(F)F)cc1` the entry was “inactive”; with `Cc1ccc(S(=O)(=O)Nc2ccc3c(c2)C(=O)N([C@@H](C)CO)C[C@@H](C)[C@@H](CN(C)Cc2ccc(Cl)c(Cl)c2)OCCCC[C@@H](C)O3)cc1`, “active”; with `Cn1cc(CN2CCC(C(=O)N[C@@H](c3ccc(F)cc3)c3ccc4ccccc4n3)CC2)c2ccccc21`, “active”.
`COc1ccc(S(=O)(=O)Nc2ccc3c(c2)C(=O)N([C@H](C)CO)C[C@H](C)[C@H](CN(C)S(=O)(=O)c2cn(C)cn2)OCCCC[C@H](C)O3)cc1`: the cytotoxicity call is “inactive”.
On to `C[C@@H]1CN([C@@H](C)CO)C(=O)Cc2cc(NC(=O)Nc3ccccc3)ccc2O[C@@H]1CN(C)C(=O)Nc1ccc(C(F)(F)F)cc1`, for which the cytotoxicity call was “inactive”.
As to `C[C@@H]1CCCCO[C@@H](CN(C)CC2CC2)[C@@H](C)CN([C@H](C)CO)C(=O)c2cc(NC(=O)Nc3cccc4ccccc34)ccc2O1`, the cytotoxicity call is “inactive”.
Turning to `C[C@H](CO)N1C[C@H](C)[C@H](CN(C)S(=O)(=O)c2ccc(Cl)cc2)Oc2ccc(NC(=O)CCN3CCOCC3)cc2CC1=O`, the cytotoxicity call was “inactive”.
The value for `C[C@@H]1CCCCO[C@H](CN(C)C(=O)NC2CCCCC2)[C@@H](C)CN([C@@H](C)CO)C(=O)c2cc(NC(=O)C3CCCCC3)ccc2O1` was “inactive”; that for `C[C@@H]1CN([C@@H](C)CO)C(=O)c2cc(NS(=O)(=O)c3ccc(F)cc3)ccc2O[C@H]1CN(C)Cc1ccc(Oc2ccccc2)cc1` was “inactive”.
Regarding `COc1ccc2c3c(n(c2c1)C)[C@@H](CO)N(CC1CC1)C[C@]13CCN(CC1)S(=O)(=O)c1cn(cn1)C`, the cytotoxicity call is “inactive”.
Consider `COc1cc(/C=C/C(=O)N2CCC=CC2=O)cc(OC)c1OCCOCCOCCOCCC(=O)OC(C)(C)C`, for which the cytotoxicity call was “active”.
`Cc1noc(C)c1NC(=O)N(C)C[C@@H]1OCCCC[C@@H](C)Oc2ccc(NC(=O)NC3CCCCC3)cc2C(=O)N([C@@H](C)CO)C[C@H]1C`: the cytotoxicity call is “inactive”.
`C[C@@H]1CCCCO[C@@H](CN(C)Cc2ccc(C(=O)Nc3ccccc3N)cc2)[C@@H](C)CN([C@H](C)CO)C(=O)c2cc(NC(=O)Nc3ccc(F)cc3)ccc2O1`: the cytotoxicity call is “inactive”.
For `COc1ccc(S(=O)(=O)Nc2ccc3c(c2)C(=O)N([C@@H](C)CO)C[C@@H](C)[C@H](CN(C)S(C)(=O)=O)O3)cc1`, the cytotoxicity call is “inactive”.
With `CC(C)NC(=O)Nc1ccc2c(c1)CC(=O)N([C@H](C)CO)C[C@@H](C)[C@@H](CN(C)Cc1ccc(-c3ccccc3)cc1)O2`, the cytotoxicity call was “inactive”.
As for `COc1cccc(S(=O)(=O)Nc2ccc3c(c2)[C@H]2C[C@@H](CC(=O)NCc4ccccc4F)O[C@@H](CO)[C@H]2O3)c1`, the cytotoxicity call is “inactive”.
For `CCCC#Cc1cnc2c(c1)C(=O)N([C@H](C)CO)C[C@@H](C)[C@@H](CN(C)S(=O)(=O)c1cn(C)cn1)O2`, the cytotoxicity call was “inactive”.
With `CCCCOc1cc(C(=O)NCCN(CC)CC)c2ccccc2n1.Cl`, the cytotoxicity call is “inactive”.
For `CC(=O)OC1CC(C)(C)C(=C=C/C(C)=C/C=C/C(C)=C/C=C/C=C(C)/C=C/C=C(\C)C(=O)CC23OC2(C)CC(O)CC3(C)C)C(C)(O)C1` (stereo not given), the cytotoxicity call was “inactive”.
`Cc1ccc(S(=O)(=O)Nc2ccc3c(c2)C(=O)N([C@@H](C)CO)C[C@@H](C)[C@@H](CN(C)Cc2ccc(C(F)(F)F)cc2)OCCCC[C@H](C)O3)cc1`: the cytotoxicity call was “inactive”.
With `Cc1ccc(S(=O)(=O)Nc2ccc3c(c2)CC(=O)N([C@@H](C)CO)C[C@@H](C)[C@@H](CN(C)Cc2ccc(-c4ccccc4)cc2)O3)cc1` the entry was “active”; with `COC[C@H](NC(=O)c1cnc(C)s1)C(=O)N[C@@H](COC)C(=O)N[C@@H](Cc1ccccc1)C(=O)[C@@]1(C)CO1`, “active”.
In the case of `C[C@H](CO)N1C[C@H](C)[C@H](CN(C)C(=O)Nc2ccc(-c3ccccc3)cc2)OCc2ccccc2-c2c(n(C)c3ccccc23)C1=O`, the cytotoxicity call was “active”.
Turning to `COc1ccc(C#Cc2ccc3c(c2)[C@]2(C(=O)N3)[C@H](C(=O)O)[C@H]3C(=O)O[C@H](c4ccccc4)[C@H](c4ccccc4)N3[C@@H]2c2ccccc2OCCO)cc1`, the cytotoxicity call was “inactive”.
Regarding `COc1ccc(S(=O)(=O)Nc2ccc3c(c2)C(=O)N([C@H](C)CO)C[C@H](C)[C@@H](CN(C)C(=O)Nc2c(C)noc2C)OCCCC[C@H](C)O3)cc1`, the cytotoxicity call was “inactive”.
Turning to `C[C@@H]1CN([C@@H](C)CO)C(=O)Cc2cc(NC(=O)Nc3ccc(C(F)(F)F)cc3)ccc2O[C@H]1CN(C)Cc1ccc(C(=O)O)cc1`, the cytotoxicity call is “inactive”.
Take `C[C@@H]1CN([C@@H](C)CO)C(=O)c2cccc(NC(=O)Nc3ccc(C(F)(F)F)cc3)c2O[C@@H]1CN(C)Cc1ccc(Cl)c(Cl)c1`: the cytotoxicity call was “active”.
On to `C[C@@H]1CN([C@H](C)CO)C(=O)CCCn2cc(nn2)CO[C@H]1CN(C)C(=O)Nc1ccccc1C(F)(F)F`, for which the cytotoxicity call is “inactive”.
As for `Cc1ccc(S(=O)(=O)N(C)C[C@@H]2Oc3ccc(NC(=O)Nc4ccc(C(F)(F)F)cc4)cc3C(=O)N([C@H](C)CO)C[C@H]2C)cc1`, the cytotoxicity call was “inactive”.
The value for `C[C@@H]1CN([C@@H](C)CO)S(=O)(=O)c2ccc(C#CCN(C)C)cc2O[C@@H]1CN(C)Cc1ccccc1F` was “inactive”; that for `CC(C)N1C[C@H](C)[C@@H](CN(C)Cc2ccc(Cl)c(Cl)c2)Oc2c(C(=O)Nc3ccncc3)cccc2C1=O` was “inactive”.
With `C[C@@H]1CN([C@@H](C)CO)C(=O)c2cc(NS(=O)(=O)c3ccc(Cl)cc3)ccc2O[C@H]1CN(C)Cc1ccc(Cl)c(Cl)c1` the entry was “active”; with `COc1ccc(S(=O)(=O)N[C@@H]2C=C[C@H](CC(=O)N3CCC(Cc4ccccc4)CC3)O[C@@H]2CO)cc1`, “inactive”; with `C[C@@H]1CN([C@@H](C)CO)C(=O)c2cc(NC(=O)CCCN(C)C)ccc2O[C@H]1CN(C)Cc1ccc(C(=O)O)cc1`, “inactive”.
`COc1ccccc1S(=O)(=O)N[C@H]1CC[C@H](CCNC(=O)C2CCOCC2)O[C@H]1CO`: the cytotoxicity call is “inactive”.
Take `C[C@H](CO)N1C[C@H](C)[C@H](CN(C)S(=O)(=O)c2ccc(F)cc2)Oc2cc(C#Cc3ccncc3)ccc2S1(=O)=O`: the cytotoxicity call is “inactive”.
The value for `CCCCCCCCc1ccc(-c2ccc(C(=O)O)cc2)cc1` was “inactive”; that for `COc1ccc(CC(N)C(=O)NC2C(CO)OC(n3cnc4c(N(C)C)ncnc43)C2O)cc1.Cl.Cl` (stereo not given) was “active”.
Regarding `CCC(=O)NC[C@H](Cc1ccc(OCCc2nc(-c3ccccc3)oc2C)cc1)N/C(C)=C\C(=O)c1ccc(C(F)(F)F)cc1`, the cytotoxicity call is “active”.
Turning to `COCC#Cc1ccc([C@H]2[C@H](CO)N3C(=O)CN(C(=O)CN4CCOCC4)C[C@@H]23)cc1`, the cytotoxicity call was “inactive”.
For `C[C@]12CC[C@@H]3[C@]4(C=C[C@@]5(C=C4C(=O)c4cc6ccccc6s4)C[C@@H](O)CC[C@]35C)[C@@H]1CC[C@@]2(O)CN1CCC(n2c(=O)[nH]c3ccccc32)CC1`, the cytotoxicity call was “inactive”.
`COc1ccc(CN(C)C[C@H]2OCCCC[C@H](C)Oc3ccc(NC(=O)c4ccccc4)cc3C(=O)N([C@@H](C)CO)C[C@H]2C)cc1`: the cytotoxicity call is “inactive”.
Regarding `C[C@@H]1CN([C@H](C)CO)C(=O)Cc2cc(NC(=O)CCN3CCOCC3)ccc2O[C@@H]1CN(C)C(=O)Nc1ccccc1`, the cytotoxicity call is “inactive”.
For `C[C@H](CO)N1C[C@H](C)[C@H](CN(C)C(=O)Nc2ccc(F)cc2)Oc2c(NC(=O)Nc3cccc4ccccc34)cccc2C1=O`, the cytotoxicity call is “inactive”.
In the case of `COc1ccc(S(=O)(=O)Nc2cccc3c2O[C@@H](CN(C)S(=O)(=O)c2cn(C)cn2)[C@H](C)CN([C@H](C)CO)C3=O)cc1`, the cytotoxicity call is “inactive”.
Regarding `NC(=O)c1ncn([C@@H]2O[C@H](CO)[C@@H](O)[C@H]2O)n1`, the cytotoxicity call was “inactive”.
As for `COc1ccc(CN(C)C[C@@H]2Oc3c(NC(=O)Nc4ccc(C(F)(F)F)cc4)cccc3C(=O)N([C@@H](C)CO)C[C@H]2C)cc1`, the cytotoxicity call was “active”.
On to `C[C@@H]1CN([C@H](C)CO)C(=O)Cc2cc(NC(=O)Nc3ccccc3)ccc2O[C@H]1CN(C)Cc1ccc(C(F)(F)F)cc1`, for which the cytotoxicity call was “active”.
As for `COc1ccc(NC(=O)N(C)C[C@H]2Oc3c(NS(C)(=O)=O)cccc3C(=O)N([C@H](C)CO)C[C@@H]2C)cc1`, the cytotoxicity call was “inactive”.
With `COc1cccc(-c2cnc3c(c2)C(=O)N([C@H](C)CO)C[C@H](C)[C@H](CN(C)S(=O)(=O)c2cccs2)O3)c1`, the cytotoxicity call was “inactive”.
`Cc1noc(C)c1S(=O)(=O)Nc1ccc2c(c1)C(=O)N([C@H](C)CO)C[C@@H](C)[C@@H](CN(C)Cc1ccc(Cl)c(Cl)c1)OCCCC[C@H](C)O2`: the cytotoxicity call was “active”.
With `C[C@@H]1CN([C@H](C)CO)C(=O)c2cccc(NC(=O)c3ccc(-c4nccs4)cc3)c2O[C@H]1CN(C)Cc1ccc(C(F)(F)F)cc1` the entry was “active”.
`Cc1cc(Cl)cc2sc(N(Cc3ccccn3)C(=O)c3ccc(S(=O)(=O)N4CCCC4)cc3)nc12`: the cytotoxicity call was “inactive”.
For the compound `Cc1nc2ccccc2n1Cc1ccc(Cl)cc1`, the cytotoxicity call is “inactive”.
Consider `COc1ccc(S(=O)(=O)N(C)C[C@@H]2OCc3cn(nn3)CCCC(=O)N([C@@H](C)CO)C[C@H]2C)cc1`, for which the cytotoxicity call is “inactive”.
Take `COc1ccc(S(=O)(=O)Nc2ccc3c(c2)CC(=O)N([C@@H](C)CO)C[C@@H](C)[C@@H](CN(C)S(=O)(=O)c2c(C)noc2C)O3)cc1`: the cytotoxicity call is “inactive”.
Turning to `COc1ccc(S(=O)(=O)Nc2ccc3c(c2)CC(=O)N([C@H](C)CO)C[C@H](C)[C@H](CN(C)Cc2ccc(Oc4ccccc4)cc2)O3)cc1`, the cytotoxicity call is “inactive”.
As to `C[C@H](CO)N1C[C@H](C)[C@@H](CN(C)Cc2ccc(C(=O)Nc3ccccc3N)cc2)Oc2ccc(NC(=O)Nc3ccc(C(F)(F)F)cc3)cc2C1=O`, the cytotoxicity call is “inactive”.
Regarding `C[C@@H]1CN([C@H](C)CO)C(=O)Cc2cc(NC(=O)Cc3ccccc3)ccc2O[C@H]1CN(C)Cc1ccc(C(F)(F)F)cc1`, the cytotoxicity call is “inactive”.
